Data on 60 molecules can be found in PubChem BioAssay AID504766 (The Scripps Research Institute Molecular Screening Center, 2011).

Among all 340,000 compounds or so, about 3,400 (1%) were called active. What follows is part of a selection rich in actives, with near analogues and random picks from the rest. Values without a mark were called inactive.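 The calls were made as follows: active = inhibition above the mean over all tested compounds plus 3 SD (cut at about 4.2% in these data); inactive = the rest.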

Nuclear receptor subfamily 0 group B member 1 (Homo sapiens), sequence (P51843 207-470 limits assumed): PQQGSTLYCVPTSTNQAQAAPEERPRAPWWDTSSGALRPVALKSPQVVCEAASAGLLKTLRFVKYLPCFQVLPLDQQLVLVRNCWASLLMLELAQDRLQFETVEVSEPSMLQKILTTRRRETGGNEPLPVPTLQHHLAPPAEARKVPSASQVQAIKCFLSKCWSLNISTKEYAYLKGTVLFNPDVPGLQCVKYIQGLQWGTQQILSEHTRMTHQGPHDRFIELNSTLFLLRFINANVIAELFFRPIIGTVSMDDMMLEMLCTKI

The experiment concerns the target Nuclear receptor subfamily 0 group B member 1 (Homo sapiens) (UniProt P51843). Description: relief of DAX1 transcriptional repression – cell-based, HEK293, Gal4-DAX1, luciferase luminescence, primary screen (AID 504766).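 Also: 0% = DAX1-transfected cells with DMSO and 100% = empty-vector control cells with DMSO; inhibition shows as a rise in luminescence from relieved DAX1 repression.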 Particulars: HEK293 Gal4-DAX1 luciferase reporter, at 6.75 µM, stronger effect = higher value.
What is called inhibition is the relative decrease from the control value, in per cent. `Cc1cc(C)c2c(=O)n3c(nc2c1)C(CC(C)C)NC(=O)c1cc2ccccc2cc1-3` (stereo not given): the inhibition was 0.81%. With `COc1ccc(C(=O)OCC(=O)NCCCc2ccccc2)cc1OC` the figure was -0.04%; with `CCCN(C(=O)CSc1nnnn1C)c1c(N)n(Cc2ccccc2)c(=O)[nH]c1=O`, 5.42% (active); with `COc1cc(C(=O)N2CCOC23CCN(Cc2ccccc2)CC3)cc(OC)c1OC`, 2.69%. With `O=C(NCC(=O)N(c1ccccc1)C(C(=O)NCC1CCCO1)c1ccccc1)c1cccs1` (stereo not given) the figure was -0.74%; with `O=C(c1ccco1)N1CCN(CCOc2ccccc2)CC1`, 3.53%. Turning to `O=C(Nc1ccc(Sc2ccc(Br)cc2)cc1)c1ccco1`, the inhibition is -0.97%. In the case of `CCN(CC)C(=O)C1=C(C)N(Cc2ccc(C(C)(C)C)cc2)C(=O)C(CC(=O)NCc2cccc3ccccc23)C1` (stereo not given), the inhibition was -0.14%. For `O=C(CSc1nnc(SCc2ccc(F)cc2)s1)Nc1ccc(C(=O)O)cc1`, the inhibition is -0.63%. With `Nc1cc(C(=O)N2CCN(c3ccccc3Cl)CC2)ccc1N1CC2CC(C1)c1cccc(=O)n1C2` (stereo not given), the inhibition was 2.59%.

On to `OCCC#Cc1ccc(CN2CCN(Cc3ccsc3)C(CCO)C2)cc1` (stereo not given), for which the inhibition was 2.04%. The figure for `Cc1cccc(Oc2c([N+](=O)[O-])c(=O)n(C)c3ccccc23)c1` is 5.15% (active); for `CCCCCCN1C[C@H](O)[C@@H](n2cc(C3CC3)nn2)C[C@@H]1c1ccc(Cl)cc1` it is -0.34%; for `CC(=O)c1cccc(NC(=O)C2COc3ccccc3O2)c1` (stereo not given) it is 2.01%. `CCn1c(=O)c(=O)n(CC)c2cc(S(=O)(=O)N3CCc4ccccc43)ccc21`: the inhibition is -1.26%. For the molecule `N#Cc1ccccc1NC(=O)c1ccc2c(c1)OCO2`, the inhibition was 2.82%.

Regarding `Clc1ccc(Nc2ccc3ccccc3n2)cc1`, the inhibition is 5.5% (active). Take `CC(C)N=C1CCCC1C(=S)SSC(=S)C1CCCC1=NC(C)C` (stereo not given): the inhibition is -3.43%. In the case of `CN(Cc1ccccc1)C(=O)c1ccc(COc2ccccc2)cc1`, the inhibition is 0.19%.

As for `Cc1cccc(S(=O)(=O)N(C)C[C@@H]2OCc3cnnn3CCCC(=O)N([C@H](C)CO)C[C@@H]2C)c1`, the inhibition is -0.51%. As to `CCC(=O)Nc1ccc2nn(-c3ccc(F)cc3)nc2c1`, the inhibition is 1.93%. As to `Cc1cccc(OCCC(=O)Nc2ccccc2C(N)=O)c1`, the inhibition is -0.79%. In the case of `COc1ccc(CN2C(=O)C(CC(=O)NC3CCCCC3)CC(C(=O)N3CCOCC3)=C2C)cc1` (stereo not given), the inhibition was 0.35%.

For `C[C@@H]1CN([C@@H](C)CO)C(=O)c2cc(Br)cnc2O[C@H]1CN(C)Cc1ccc(-c2ccccc2)cc1`, the inhibition is 0%.

In the case of `COC(=O)C[C@H]1C[C@@H]2c3cc(NC(=O)Nc4ccccc4)ccc3O[C@@H]2[C@@H](CO)O1`, the inhibition is 2.2%. As for `CC1(C)C2CCC1(C)C(OC(=O)c1ccc(O)cc1)C2` (stereo not given), the inhibition is 4.45% (active). For `CN1CCN(/N=C/c2ccc(-c3ccc([N+](=O)[O-])cc3)o2)CC1`, the inhibition was 4.57% (active).

For the molecule `N#CCCN(C(=O)Nc1ccc(Cl)c(Cl)c1)C1CCCCC1`, the inhibition was 1.35%. With `CCCCN(C(=O)CSCc1ccc(C)cc1)c1c(N)n(Cc2ccccc2)c(=O)[nH]c1=O`, the inhibition was 0.19%. Turning to `CC(=O)Nc1c(-c2ccc(C)cc2)nc2ccc(Cl)cn12`, the inhibition is 0.08%. In the case of `O=C(CN1C(=O)NC2(CCc3ccccc32)C1=O)NC1CCCCC1` (stereo not given), the inhibition was -0.26%. `CCCCCCn1c(=O)n2n(c1=O)C[C@]1(OC(=O)NCc3ccc(OC)c(OC)c3)CN(S(=O)(=O)c3ccc(C)cc3)C[C@]1(O)C2`: the inhibition is -0.07%. As for `O=C(NN=Cc1ccc([N+](=O)[O-])cc1)C1CC1`, the inhibition was 0.79%. With `CC(OC(=O)c1cccc(S(=O)(=O)N2CCOCC2)c1)C(=O)NCC1CCCCC1` (stereo not given) the figure was 0.27%. As for `Cc1ccc(CSc2nsc(C)c2C#N)cc1`, the inhibition is 4.45% (active). The figure for `CCCc1ccc(S(=O)(=O)N2CCN(C(=O)c3cc(C)on3)CC2)cc1` is -0.87%; for `CCCCN1C(=O)C(CC(=O)NCc2cccs2)CC(C(=O)N2CCOCC2)=C1C` (stereo not given) it is 1.03%. `COc1ccc2nc(SCc3ccccc3)nc(C)c2c1`: the inhibition is 4.59% (active). Take `COC(=O)N(C)C[C@@H]1OCc2cnnn2CCCC(=O)N([C@@H](C)CO)C[C@@H]1C`: the inhibition is 1.06%. Regarding `CN1CCn2cnc(C(=O)NCC(=O)OC(C)(C)C)c2C1=O`, the inhibition is 0.48%. With `NC(=O)C1(Nc2ccccc2Cl)CCCC1` the figure was 4.62% (active); with `CN(C)C(CNC(=O)c1ccc(OCc2cn3ccccc3n2)cc1)c1ccco1` (stereo not given), 0.93%; with `CCn1c(CNS(=O)(=O)c2ccc(Cl)cc2)n[nH]c1=S`, 0.01%. For `Cc1c(NC(=O)CSCc2ccccc2)cccc1C(=O)O`, the inhibition is 0.3%. As to `CC1(C2CC2)NC(=O)N(CC(=O)N2CCN(c3ccccc3F)CC2)C1=O` (stereo not given), the inhibition was -0.4%. The figure for `COc1ccc(C(=O)NNC(=O)c2cnccn2)cc1[N+](=O)[O-]` is 1.76%; for `COc1ccc(OC)c(-n2c(-c3ccn[nH]3)n[nH]c2=S)c1` it is 4.83% (active). The figure for `c1cnn(-c2cc(N3CCOCC3)ncn2)c1` is 0.28%; for `Cc1ccc(-c2ccc(CN3C(C(C)C)C(=O)N(Cc4cn(CCC5OCCCO5)nn4)CCS3(=O)=O)cc2)cc1` (stereo not given) it is -0.79%. For `Cc1ccc(NC(=O)c2sccc2C)cc1[N+](=O)[O-]`, the inhibition was 5.25% (active). The figure for `Cc1nc(-c2ccc(Cl)cc2)sc1C(=O)CBr` is -0.83%. As to `O=C(c1ccc(CS(=O)Cc2ccccc2Cl)o1)N1CCN(c2ccccc2)CC1` (stereo not given), the inhibition is 0.5%.

As for `Cc1cccc(C(=O)NC2CCN(CC(=O)Nc3cccc(Cl)c3)CC2)c1`, the inhibition is 0.29%. The figure for `O=C(CN1C(=O)NC2(CCCC2)C1=O)NCC1CCCO1` (stereo not given) is 10.2% (active); for `COc1cc(NC(=O)CSc2nnc3ccc(-c4ccncc4)nn23)cc(OC)c1` it is 0.29%. Consider `COc1ccc(-n2nc(C(=O)NCC(=O)N3CCCCCC3)c3ccccc3c2=O)cc1Cl`, for which the inhibition is -1.56%. The figure for `C(=N\Nc1ccc2ccccc2n1)/c1ccc2c(c1)OCO2` is -2.05%. As to `Cc1cccc(/C(N)=N/OC(=O)c2ccccc2Cl)c1`, the inhibition is 4.97% (active). With `COc1ccc(-c2noc(CCCC(=O)NC3CCCC3)n2)cc1OC` the figure was 0.14%. With `COc1ccc(-c2nnc(SC(C)C(=O)NC3CC3)o2)cc1` (stereo not given) the figure was 1.85%.
